About 50,000 (12%) of roughly 420,000 compounds were called active. Not shown: some 26% with an inconclusive outcome. The sample as a whole holds a higher share of actives than the screen did. Values without a mark were called inactive. The call rests on the fitted dose curve; in most records, active means well fitted inhibition curve with a large enough effect; inconclusive means small, poorly fitted or top-dose-only effect; inactive means flat fitted curve, though single readings scatter.
On the % scale 0 is the no-effect control and ±100 the full control effect; potency means the concentration at half of the fitted maximal effect.

This assay can be described thus: qHTS for Inhibitors of human tyrosyl-DNA phosphodiesterase 1 (TDP1): qHTS in cells in presence of CPT. Further: nearly all actives have a fitted effect of over 55% in size. As to conditions: chicken DT40 Tdp1-/-;hTDP1 cells + 20 nM CPT, ATP luminescence, 48 h; series mostly up to 46.2 µM; activity change, negative = growth inhibition: at the top concentration. The method, boiled down: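 Chicken DT40 Tdp1-/- cells complemented with human TDP1, 400 cells/well, exposed to compounds plus 20 nM camptothecin for at least 48 h at 37 C; viability read as ATP content by CellTiter-Glo luminescence.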
As for `CN1CCN(C(=O)C2=C[C@H](c3ccc4c(c3)OCO4)C[C@H](OCc3ccc(CO)cc3)O2)CC1`, the Potency result was “inactive”. `CC[C@]12c3[nH]c4cc(CCC(=O)N(C)C)ccc4c3CCN1C(=O)[C@@H](CC(=O)NCc1ccco1)C[C@@H]2C(=O)N1CCN(C(=O)c2ccco2)CC1`: the “activity change, negative = growth inhibition” value was -19%. On the same count and under the same terms, the same measure for `Cc1ccc(CNC(=O)CCC(=O)N2Cc3ccccc3Oc3ncccc32)cc1`: -16.5%.

Take `CN(C)CCSc1nc(N)c2c3c(sc2n1)COC(C)(C)C3`: the “activity change, negative = growth inhibition” value was -2.4%. On the same count and under the same terms, the figure for `O=C(NCc1ccco1)/C(=C\c1cccc([N+](=O)[O-])c1)NC(=O)c1ccco1` is 0.91%.

For `COc1ccc(/C=N/NC(=O)c2cccc(C(F)(F)F)c2)cc1`, the “activity change, negative = growth inhibition” value was 0.721%. On the same count and under the same terms, the same measure for `COc1ccc(S(=O)(=O)N(CCCN2CCCC2=O)Cc2cc3c(C)ccc(C)c3[nH]c2=O)cc1`: -28.9%.

For the compound `CCCC(=O)Nc1ccc2oc(-c3ccc(O)c(Br)c3)nc2c1`, the “activity change, negative = growth inhibition” value is -15.1%. For the compound `FC(F)(F)c1nnc2c3ccccc3c(Cl)nn12`, the Potency is 5.17 µM (active).

Turning to `Cc1cc(NC(=O)CCC(=O)N(CC(=O)NCC2CCCO2)c2ccccc2)no1` (stereo unspecified), the “activity change, negative = growth inhibition” value was 1.99%.

As to `COc1ccccc1-n1nnnc1S(=O)(=O)Cc1ccc(Cl)cc1`, the Potency is 5.8 µM (active).

As to `CC(=O)Nc1cc(-c2ccc(N3CCN(C)CC3)cc2)cn2c(-c3ccc(F)cc3)cnc12`, the Potency was 5.17 µM (active). As for `O=C(NC1CCCC1)C1c2ccccc2OCC(=O)N1Cc1ccccc1` (stereo unspecified), the “activity change, negative = growth inhibition” value is -18.2%. On the same count and under the same terms, the figure for `COC(=O)c1ccc(NC(=O)c2cccc3c2C(=O)N(C2CCCCC2)C3)cc1` is -1.27%; for `CCCC(CNC(=O)COC(=O)C1=NNC(=O)CC1)c1ccc(Cl)cc1Cl` (stereo unspecified) it is 1.78%. For the compound `O=S1(=O)CC(N2CCSCC2)CN1Cc1cn(Cc2cccc(Cl)c2)nn1` (stereo unspecified), the “activity change, negative = growth inhibition” value is 1.41%. Still for that read-out and setting: the figure for `COc1ccc(C)cc1NC(=O)CCCN1C(=O)NC(C)(C)C1=O` is -10.6%. Consider `CC(NC(=O)Nc1ccc2c(c1)OCO2)c1ccncc1` (stereo unspecified), for which the “activity change, negative = growth inhibition” value is 12.1%.

Turning to `Cc1nnc(NC(=O)CSc2nccn2-c2cccc(C)c2C)s1`, the Potency is 4.61 µM (active). `COc1ccc(CCNC(=O)C(=O)NCC2OCCN2S(=O)(=O)c2cccs2)cc1OC` (stereo unspecified): the “activity change, negative = growth inhibition” value is -2.17%. With `CCN(CC)Cc1cc(C(C)=O)ccc1O`, the “activity change, negative = growth inhibition” value is -1.53%. `CC1(C(=O)Nc2cccc3cccnc23)CCN1C(=O)CCC1CCCC1` (stereo unspecified): the Potency was 16.4 µM (active).

For `CCOc1cc(/C=C(\C#N)c2nc(-c3cccs3)c(NC(C)=O)s2)ccc1O`, the Potency was 2.31 µM (active).

`COc1cccc(C(=O)NC(=O)Nc2nc(C)cc(C(F)(F)F)n2)c1`: the “activity change, negative = growth inhibition” value is -1.3%. Take `COc1ccc(/C(C)=N\NC(=O)c2ccc(-c3ccccc3)cc2)c(F)c1`: the “activity change, negative = growth inhibition” value was 1.06%. For the compound `CCn1c(SCC(=O)NNC(=O)c2ccc(OC)cc2)nnc1C(C)C`, the “activity change, negative = growth inhibition” value is -2.01%.

Consider `N#CC1=C(N)Oc2[nH]c(=S)[nH]c(=O)c2C12C(=O)Nc1ccccc12` (stereo unspecified), for which the “activity change, negative = growth inhibition” value is -39.3%. With `CC(=O)Nc1ccc(NC(=O)C(C)OC(=O)C2CC(=O)N(CCc3ccccc3)C2)cc1` (stereo unspecified), the “activity change, negative = growth inhibition” value is 2.76%. For `COc1ccc(Oc2cn[nH]c2-c2ccc(OC)cc2O)cc1`, the Potency was 25.9 µM (active). In the case of `CCCCn1c(N)c(N(CCC(C)C)C(=O)COC(=O)c2cccnc2OCC)c(=O)[nH]c1=O`, the “activity change, negative = growth inhibition” value is -10.1%. The same measure, in the same setting: the same measure for `CC(=O)Nc1cncc(-c2ccccc2CO)n1`: 17.6%; for `Cc1ccc(NC(=S)NC(NC(=O)Cc2cccc3ccccc23)C(Cl)(Cl)Cl)cc1` (stereo unspecified): 13.1%. As to `CC1CCN(S(=O)(=O)c2nnc(NC(=O)COc3ccccc3F)s2)CC1`, the “activity change, negative = growth inhibition” value was -0.652%. For the compound `COc1ccc(S(=O)(=O)N(C)CC(=O)N2CCCC2)cc1`, the “activity change, negative = growth inhibition” value is 2.13%.

As to `Cn1cnc2c1c(=O)n(Cc1ccccc1C#N)c(=O)n2C`, the “activity change, negative = growth inhibition” value was -5.65%.

Consider `CCN1CCN(CCCNC(=O)c2ccc3c(c2)sc2nc(-c4ccc(OC)cc4)cn23)CC1`, for which the Potency is 0.92 µM (active).

For `CCC(C)N(c1ccc(/C=C/c2ccnc3ccccc23)cc1)C(C)CC` (stereo unspecified), the Potency is 7.08 µM (active).

`C[C@H]1CN([C@@H](C)CO)C(=O)c2cc(Br)cnc2O[C@H]1CN(C)S(=O)(=O)c1cccs1`: the “activity change, negative = growth inhibition” value is -17.2%.

As to `O=C1OCC2=C1C(c1ccc(Cl)cc1)c1cc3c(cc1O2)OCO3` (stereo unspecified), the Potency is 29.1 µM (active). With `O=C(NNC(=O)c1ccc(Cl)nc1)c1ccc(Br)cc1`, the “activity change, negative = growth inhibition” value was 10.8%.

For the compound `COc1cccc(-n2c(SCC(=O)c3c[nH]c4ccccc34)nc3ccccc3c2=O)c1`, the Potency is 20.6 µM (active). With `Cc1cn(COC/C=C/c2ccccc2)c(=O)[nH]c1=O`, the “activity change, negative = growth inhibition” value was -9.62%. Still for that read-out and setting: the same measure for `COc1ccc2c(c1OC)C(=O)N(c1ccc(O)cc1)C2`: -0.711%; for `O=C(c1ccc(CSc2ccccc2)cc1)N1CCCCCC1`: -29.9%. Same read-out and setting: the figure for `COCCNC(=O)c1ccc(-n2c(SCc3cccnc3)nc3ccccc3c2=O)cc1` is 2.47%; for `COc1ccccc1N1CCN(c2ncnc3onc(-c4cccc(Cl)c4)c23)CC1` it is 7.45%. Still for that read-out and setting: the same measure for `COc1ccc(Nc2cc(Cl)ccc2C(=O)O)cn1`: -2.52%; for `CCOc1ccc(CN(C)C(=O)c2ccc(=O)[nH]c2)cc1`: 14.4%.

`COc1ccc(NC(=O)CSc2nnnn2-c2cccc(OC)c2)cc1`: the “activity change, negative = growth inhibition” value is -2.26%. Turning to `O[C@@H]1C[C@H](c2ccccc2)N(Cc2cccs2)C[C@H]1n1cc(C2CC2)nn1`, the “activity change, negative = growth inhibition” value is -14.3%.

Take `CC(C)C(=O)NC(NC(=S)NC1CCS(=O)(=O)C1)C(Cl)(Cl)Cl` (stereo unspecified): the “activity change, negative = growth inhibition” value is -3.75%.

The record behind these values is PubChem BioAssay AID686979 (National Center for Advancing Translational Sciences (NCATS), 2013).
